Measurements taken from PubChem BioAssay (NCATS).
Results filed as inconclusive are left out. Active and inactive are the calls of the source. The call rests on the fitted dose curve; in most records, active means well fitted inhibition curve with a large enough effect; inconclusive means small, poorly fitted or top-dose-only effect; inactive means flat fitted curve, though single readings scatter. *1 amine or outer side, *2 acyl side, *3 side chain or, on linkers, in order; H or OH if unused. Where a SMILES comes first, the peptide text is derived from it. [ ]: non-standard residue; d: D form. X13 = O=C(C(CC(O)CO)O[*:1])[*:2]; NMeV = CN[CH](C(=O)O)C(C)C; NMeA = CN[CH](C)C(=O)O; βAla = NCCC(=O)O

Each molecule was assayed on NIH3T3 (assay: qHTS assay to identify novel small-molecules to repurpose for Merkel cell carcinoma treatment (AID 1296009; further: nearly all actives have a fitted effect of over 60% in size)). Conditions: MCC and control cell lines, CellTiter-Glo viability, 72 h; at 44.8 µM (top of the series) unless noted.
How it was run: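 Cells were treated for 72 hr at 37 degree celsius with compounds in 8- or 11-point dose response. Viability was read by CellTiter-Glo luminescence, normalized to no-cell (cytotoxicity) and DMSO controls.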

Question: `COC(=O)C1(O)C(OC(C)=O)CCC2C3(CC(c4ccoc4)OC3=O)C(C)=CCC21C(=O)OC` (stereo unspecified) was tested. Which outcome did it give?
Answer: The outcome was “inactive [at 17.4 µM]”.

Question: How did the outcome turn out when `O=C(Nc1cc(-c2ccccc2)nn1-c1ccccc1F)c1ccc([N+](=O)[O-])cc1` was run?
Answer: The outcome was “inactive”.

Question: Which outcome does the source give for `Cc1sc(C)c(C(=O)NC2(c3ccc(C(=O)O)cc3)CC2)c1Cc1ccc(C(F)(F)F)cc1` here?
Answer: Its outcome is “inactive”.

Question: For `COc1cc([C@@H](O[C@@H]2O[C@H](CO)[C@@H](O)[C@H](O)[C@H]2O)[C@@H]2CO[C@H](c3ccc(O)c(OC)c3)[C@H]2CO)ccc1O`, which outcome is on record?
Answer: The outcome was “inactive [at 17.4 µM]”.

Question: With `CC(C)NC(=O)c1ccc(C#Cc2ccncc2)cn1` as the molecule, how does the outcome read?
Answer: The outcome was “inactive”.

Question: Which outcome does the source give for `O=C(O)CC/C=C\C[C@H]1CO[C@@H](c2ccccc2Cl)O[C@H]1c1ccccc1O` here?
Answer: The outcome was “inactive”.

Question: With `CC(C)=CCc1cc(O[C@@H]2O[C@H](CO[C@@H]3OC[C@](O)(CO)[C@H]3O)[C@@H](O)[C@H](O)[C@H]2O)ccc1O` as the molecule, how does the outcome read?
Answer: The outcome was “inactive [at 17.4 µM]”.

Question: `CC1(C)[C@@H]2CC=C(CO[C@@H]3O[C@H](CO[C@@H]4OC[C@H](O)[C@H](O)[C@H]4O)[C@@H](O)[C@H](O)[C@H]3O)[C@H]1C2` was tested. Which outcome did it give?
Answer: The outcome was “inactive [at 17.4 µM]”.

Question: `COc1ccc(C2C(C(=O)O)C(C(=O)O)C2c2ccc(OC)cc2O[C@@H]2O[C@H](CO)[C@@H](O)[C@H](O)[C@H]2O)c(O[C@@H]2O[C@H](CO)[C@@H](O)[C@H](O)[C@H]2O)c1` (stereo partly specified) was tested. Which outcome did it give?
Answer: Its outcome is “inactive [at 17.4 µM]”.

Question: How did the outcome turn out when `C=C(C)C1CCC2(C(=O)OC3OC(COC4OC(CO)C(O)C(O)C4O)C(OC4OC(C)C(O)C(O)C4O)C(O)C3O)CCC3(C(=O)O)C(CCC4C5(C)CCC(=O)C(C)(C)C5CCC43C)C12` (stereo unspecified) was run?
Answer: Its outcome is “inactive [at 9.27 µM]”.

Question: `CC1=C(CC/C(C)=C/C(=O)O)[C@@]2(C)CCCC(C)(C)C2CC1=O` (stereo partly specified) was tested. Which outcome did it give?
Answer: Its outcome is “inactive”.

Question: `C[C@]12CCC[C@](C)(C(=O)O)C1[C@@H](O)[C@@H](O)C13CC(CCC12)C(CO)(O[C@@H]1O[C@H](CO)[C@@H](O)[C@H](O)[C@H]1O)C3` (stereo partly specified) was tested. Which outcome did it give?
Answer: The outcome was “inactive [at 17.4 µM]”.

Question: `COc1cc(O)cc(C)c1C(=O)O[C@H]1[C@@H](O)[C@@H](n2ccc(=O)[nH]c2=O)O[C@@H]1CO` was tested. Which outcome did it give?
Answer: Its outcome is “inactive [at 17.4 µM]”.

Question: With `C=C1C(=O)O[C@@H]2C[C@]3(C)[C@@H](CCC(C)=O)[C@@H]3C[C@H]12` as the molecule, how does the outcome read?
Answer: Its outcome is “inactive”.

Question: Which outcome does the source give for `C=C1CC[C@@]2(OC1)O[C@H]1CC3[C@@H]4CC=C5C[C@@H](O)C[C@@H](O[C@@H]6OC[C@H](O)[C@H](O)[C@H]6O[C@@H]6O[C@@H](C)[C@H](O)[C@@H](O)[C@H]6O)[C@]5(C)C4CC[C@]3(C)[C@H]1[C@@H]2C` (stereo partly specified) here?
Answer: The outcome was “inactive [at 17.4 µM]”.

Question: Which outcome does the source give for `C/C=C(\C)C(=O)OCC1OC(OCC2OC(OC3(CO)OC(CO)C(O)C3O)C(O)C(O)C2O)C(O)C(O)C1O` (stereo unspecified) here?
Answer: The outcome was “inactive [at 17.4 µM]”.

Question: How did the outcome turn out when `COC(=O)C1=CO[C@@H](O[C@@H]2O[C@H](CO)[C@@H](O)[C@H](O)[C@H]2O)/C(=C\CO)[C@@H]1CC(=O)OCCc1ccc(O)cc1` was run?
Answer: Its outcome is “inactive [at 17.4 µM]”.

Question: `CCC(C)C1NC(=O)C2CCCN2C(=O)C(CC(O)CO)OC(=O)CCNC(=O)C(C)N(C)C(=O)C(C(C)C)N(C)C1=O` (stereo unspecified) (cyclo([X13]PI[NMeV][NMeA][βAla]); configuration not given here) was tested. Which outcome did it give?
Answer: The outcome was “inactive [at 17.4 µM]”.

Question: How did the outcome turn out when `O=C(C[C@@H]1C(C(=O)O)=CO[C@@H](O[C@@H]2O[C@H](CO)[C@@H](O)[C@H](O)[C@H]2O)/C1=C\CO)OCCc1ccc(O)cc1` was run?
Answer: Its outcome is “inactive [at 17.4 µM]”.

Question: `COC(=O)[C@H](O)[C@H]1C(C)(C)[C@H](OC(C)=O)[C@@]2(O)C(=O)[C@]1(C)C1CC[C@]3(C)C(CC(=O)O[C@H]3c3ccoc3)[C@]13O[C@@H]32` (stereo partly specified) was tested. Which outcome did it give?
Answer: The outcome was “inactive [at 17.4 µM]”.

Question: `CC(=O)c1c(C)cccc1O[C@@H]1O[C@H](CO)[C@@H](O)[C@H](O)[C@H]1O` was tested. Which outcome did it give?
Answer: Its outcome is “inactive”.

Question: With `C/C=C(\C)C(=O)OC1CC2C(CC=C3CC(OC4CC(OC)C(OC5CC(OC)C(OC6CC(OC)C(OC7CC(OC)C(OC8CC(OC)C(OC9OC(CO)C(O)C(O)C9O)C(C)O8)C(C)O7)C(C)O6)C(C)O5)C(C)O4)CCC32C)C2(O)CCC(C(C)=O)C12C` (stereo unspecified) as the molecule, how does the outcome read?
Answer: Its outcome is “inactive [at 9.27 µM]”.

Question: `COc1ccc2[nH]c(S(=O)Cc3ncc(C)c(OC)c3C)nc2c1` (stereo unspecified) was tested. Which outcome did it give?
Answer: Its outcome is “inactive”.

Question: For `COc1cc(C)c(C(=O)OC2C(C)OC(OC3CCC(C)C4C3C=C(C)C3/C(C)=C\CC/C(C)=C/C5(C)C=C(C(=O)O)C(C)CC56OC(=O)/C(=C(\O)C34C)C6=O)C(O)C2O)c(OC)c1` (stereo unspecified), which outcome is on record?
Answer: Its outcome is “inactive [at 9.27 µM]”.

Question: How did the outcome turn out when `COc1ccc(/C=C/C(=O)O[C@@H]2[C@@H](O[C@@H]3O[C@H](CO)[C@@H](O)[C@H](O)[C@H]3O)[C@@H](O)[C@H](O[C@H]3C4C=CO[C@@H](O[C@@H]5O[C@H](CO)[C@@H](O)[C@H](O)[C@H]5O)C4[C@@]4(CO)O[C@@H]34)O[C@H]2C)cc1` (stereo partly specified) was run?
Answer: Its outcome is “inactive [at 9.27 µM]”.

Question: Which outcome does the source give for `CC(C)C1NC(=O)C(CC2(O)c3ccccc3N3C(=O)C(Cc4ccccc4)NC32)NC1=O` (stereo unspecified) here?
Answer: Its outcome is “inactive [at 17.4 µM]”.
